Screening results as filed in PubChem BioAssay.
Hits are enriched below; roughly 6.4% of the tested compounds scored in any of these assays.
KinaseGlo FLuc – Counterscreen for Luciferase (Kinase-Glo TM) Inhibition. Kinase-Glo luciferase, ATP luminescence, 8 min. Potency, µM (titrated, usually from 38.3 µM), for inactives: at the top dose activity change, negative = inhibition, actives largely listed as inhibitors. 0.28% of 200,000 active. AID 1379, 2008; further: nearly all actives have a fitted effect of over 60% in size
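Luminescence was the read-out, taken after 8-minute incubation at ambient temperature. Luciferase turned over luciferin with 10 uM ATP in imidazole pH 7.2 buffer containing KCl, MgCl2, Tween 20 and BSA.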
Gal4-VP16 FLuc – VP16 counterscreen qHTS for inhibitors of ROR gamma transcriptional activity; Drosophila S2 Gal4-VP16 UAS-luciferase, luminescence, 20 h; Potency, µM (highest dose often 53.6 µM), inactives show at the highest dose activity, negative = inhibition, usual class: inhibitors; 3.5% of 310,000 active;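 further: Gal4-VP16 expression switched on by copper sulfate through the metallothionein promoter; nearly all actives have a fitted effect of over 50% in size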
RORgamma inh – qHTS for inhibitors of ROR gamma transcriptional activity. Potency, µM (top dose mostly 53.6 µM), without a hit: at the top dose activity change, negative = inhibition, hits mostly inhibitors. Drosophila S2 Gal4-RORgamma UAS-luciferase reporter, 20 h. 5.4% of 310,000 active. AID 2551, 2010; further: nearly all actives have a fitted effect of over 60% in size
Target sequence (P51450 whole entry, looked up, the tested form may be a part): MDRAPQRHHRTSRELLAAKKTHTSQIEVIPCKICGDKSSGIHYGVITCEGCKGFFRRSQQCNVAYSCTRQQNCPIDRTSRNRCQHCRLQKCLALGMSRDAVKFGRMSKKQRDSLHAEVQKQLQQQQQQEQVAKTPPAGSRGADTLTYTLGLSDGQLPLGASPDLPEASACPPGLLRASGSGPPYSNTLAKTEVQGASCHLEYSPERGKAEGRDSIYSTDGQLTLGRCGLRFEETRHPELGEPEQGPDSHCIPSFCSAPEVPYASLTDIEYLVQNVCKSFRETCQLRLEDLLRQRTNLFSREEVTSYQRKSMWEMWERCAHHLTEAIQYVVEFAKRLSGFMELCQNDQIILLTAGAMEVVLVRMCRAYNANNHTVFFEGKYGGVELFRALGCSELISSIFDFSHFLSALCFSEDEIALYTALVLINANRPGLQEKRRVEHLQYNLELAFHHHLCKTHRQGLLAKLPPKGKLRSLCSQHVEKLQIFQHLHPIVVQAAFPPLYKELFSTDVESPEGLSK
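Schneider cells (Drosophila), stable Gal4 DBD–ROR gamma + UAS-luc; 1 hr cmpd preincubation; Cu2+ induction 700 uM final; 20 hr ambient; luminescence.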
Active calls of the source: *; ? = inconclusive; nt = no result shown; [ ] = dose if it differs, or a comment. The call rests on the fitted dose curve; in most records, active means well fitted curve in the direction sought with a large enough effect; inconclusive means small, poorly fitted or top-dose-only effect, or another doubt; inactive means no such curve, though single readings can be large; an effect the other way counts as inactive or inconclusive. On the % scale 0 is the no-effect control and ±100 the full control effect; potency means the concentration at half of the fitted maximal effect.

SMILES	KinaseGlo FLuc	Gal4-VP16 FLuc	RORgamma inh
Cc1ccc(N(CC(=O)NCc2ccco2)C(=O)CCC(=O)Nc2nccs2)cc1	nt	1%	13%
COc1ccc(N(CC(=O)Nc2ccc(S(=O)(=O)N3CCOCC3)cc2)S(=O)(=O)c2ccc(F)cc2)cc1	nt	0%	1%
COc1cccc(O)c1CN1CCC(C(=O)Nc2ccc(-c3cccc(C)c3)cc2)CC1	nt	14µM*	10µM*
Cc1ccc(S(=O)(=O)Nc2ccc(NS(=O)(=O)c3ccc(C)cc3)c3ncccc23)cc1	nt	5.6µM*	5µM*
O=[N+]([O-])c1cccc(N(CC2CO2)S(=O)(=O)c2ccccc2)c1 (configuration not stated)	nt	1%	-8%
COc1ccc(N2CCN(C(=O)CCCCCn3c(=S)[nH]c4cc5c(cc4c3=O)OCO5)CC2)cc1	nt	-21%	-36%
Cc1ccc(OCCNS(=O)(=O)c2ccc(N3CCCC3=O)cc2)cc1	-1%	13µM*	?
O=Cc1ccc(O)c2ncccc12	nt	0.56µM*	1µM*
O=[N+]([O-])c1ccc(S(=O)(=O)Nc2ncccn2)cc1	nt	-1%	-3%
O=C(NCc1ccc(Cl)cc1)c1cccc(NC2=NC3CS(=O)(=O)CC3S2)c1 (configuration not stated)	nt	0%	-12%
O=C(/C=C/c1ccc(Cl)cc1)NC(=S)Nc1ccc(N2CCOCC2)c(Cl)c1	nt	5.6µM*	?
CN(C)Cc1cc(C(C)(C)C)ccc1-c1ccc(C(C)(C)C)cc1CN(C)C	-2%[7.66 µM]	nt	nt
CC(=O)Nc1cccc(C(=O)/C=C/c2ccc(N(C)C)cc2)c1	2%	6%	?
O=c1oc2ccccc2nc1/C=C(\O)c1ccccc1	nt	3%	-21%
CN1CC(=O)NC1=NC(=O)C12CC3CC(CC(C3)C1)C2	-1%	4µM*	2.2µM*
CC1(C)CC(=O)C2=C(C1)OC1OC(=O)CC21C (configuration not stated)	0%	0%	24%
COCCN(C)Cc1cn(-c2ccc(F)cc2F)nc1-c1ccccc1C	-3%	?	6.3µM*
CN(C)c1ccc(N=NS(=O)(=O)O)cc1	nt	0%	-6%
CNC(=O)NC(=S)NC(=O)c1ccccc1Cl	-1%	18%	?
Cn1ncc2cc(NC(=S)NC(=O)c3ccccc3)ccc21	-7%	?	10µM*
CCCOc1ccc(CNC(=O)c2ccc3c(c2)N(CC)CCS3)cc1	nt	11%	9%
Cc1ccc(NC(=S)Nc2ccc3cn[nH]c3c2)c(C)c1	-1%	-10%	?
CC(=O)OCC(NC(=O)C(COCc1ccccc1)NC(=O)OC(C)(C)C)C1OC(n2ccc(=O)[nH]c2=O)C(OC(C)=O)C1OC(C)=O (configuration not stated)	nt	3%	14%
CC(=O)c1ccc(-n2cc(-c3ccc(C(C)(C)C)cc3)[n+]3c2SCCC3)cc1	8%	11µM*	-22%
Cc1ccc(-n2c(Cc3noc4ccccc34)n[nH]c2=S)cc1	5%	-27%	-7%
SMILES	KinaseGlo FLuc	Gal4-VP16 FLuc	RORgamma inh
CC1Oc2ccccc2N(Cc2ccc(F)cc2)C1=O (configuration not stated)	nt	10%	8%
CC1=CC(=O)C2=C(C)C[C@H](OC(=O)Cc3ccccc3)C3[C@H](OC(=O)[C@H]3C)C12 (some centres not stated)	0%	2%	10%
CN(C(=O)Nc1ccc(Cl)cc1Cl)[C@H]1c2cc(Br)ccc2OC[C@H]1CO	0%	?	2.8µM*
C=CCc1c(C)nc(C)nc1N/N=C/c1ccc([N+](=O)[O-])cc1	-3%	-4%	11µM*
CCc1cc2ccc(C)c(C)c2nc1SCC(=O)NNC(=O)c1ccco1	nt	22%	3%
Cc1c(C(=O)Nc2nc3ccccc3[nH]2)cccc1[N+](=O)[O-]	1%	10µM*	7.9µM*
Nc1nc(SCC(=O)Nc2cccc(S(=O)(=O)N3CCCCCC3)c2)n[nH]1	-1%	-2%	31%
Cc1cc(C)c(NC(=O)Cn2nnc(C(=O)NCc3ccc4c(c3)OCO4)c2N)c(C)c1	nt	-5%	-2%
COC(=O)CSc1nnc(-c2sc3cc(OC)ccc3c2Cl)n1C	-1%	-2%	11µM*
N#Cc1ccc(Oc2cccc3cccnc23)c([N+](=O)[O-])c1	nt	-14%	8%
C=CCn1c(C(C)NC(=O)c2cccc(C)c2)n[nH]c1=S (configuration not stated)	1%	0%	?
Cc1cc(C(=O)O/N=C(\N)c2ccc(C(C)(C)C)cc2)no1	nt	24%	12%
Cc1c(C(=O)N/N=C/c2ccncc2)no[n+]1[O-]	-13%	-2%	-6%
C=C(C)OC(C)=O	nt	9%	-19%
NC(=O)c1sc2cc(C(F)(F)F)cnc2c1-c1cccs1	1%	1%	20%
COc1ccc(-n2nc(C(=O)O)cc2-c2ccccc2)cc1	nt	-4%	12%
O=C(NNC(=O)C(c1ccccc1)c1ccccc1)c1ccccn1	1%	?	5.6µM*
Cc1ccc(C(=O)CN2C(=O)c3ccccc3S2(=O)=O)cc1	nt	?	2.2µM*
O=C(C1CCC(Cn2c(=S)[nH]c3ccccc3c2=O)CC1)N1CCOCC1 (configuration not stated)	9%	?	11µM*
CSc1ccc(N=Nc2c(C)[nH]n(C)c2=O)cc1	nt	-85%	?
CCOc1ccc(NC(=O)[C@H](Cc2ccccc2)NC(=O)C2CCNCC2)cc1	nt	4%	-21%
CCN(CCO)c1nc(NCc2ccccc2)c2cnn(C)c2n1	nt	1%	5%
CN1CCc2ccc3c4c2[C@]1(C)Cc1cccc(c1-4)OCO3	nt	-2%	-21%
OCC1=C[C@@H](O)[C@@H]2C=CO[C@@H](OC3O[C@H](CO)[C@@H](O)[C@H](O)[C@H]3O)[C@H]12 (some centres not stated)	nt	4%	15%
COc1ccc(OC2C=CC(C#Cc3ccc(C(C)(C)C)cc3)OC2CO)cc1 (configuration not stated)	nt	-28%[10 µM]	-1%[10 µM]
SMILES	KinaseGlo FLuc	Gal4-VP16 FLuc	RORgamma inh
Cc1ccc(C(=O)N/C(=C\c2ccc(-c3ccccc3[N+](=O)[O-])o2)C(=O)NCCN(C)C)cc1	nt	10µM*	7.1µM*
O=C(NC(=S)Nc1ccccc1N1CCCC1)c1ccccc1[N+](=O)[O-]	-1%	4µM*	2.8µM*
Cc1ccc(Sc2ncnc(N)c2[N+](=O)[O-])cc1	3%	2%	-41%
Cc1cc(OCc2nnc(SC(C)C(=O)O)n2Cc2ccccc2)ccc1Cl (configuration not stated)	3%	-3%	18%
S=c1[nH]nc([C@@H]2C[C@H]2c2ccccc2)n1-c1ccccc1	0%	4µM*	2.8µM*
CCc1ccc(NC(=S)Nc2cc(C(=O)O)ccc2N2CC3CC(C2)c2cccc(=O)n2C3)cc1 (configuration not stated)	1%	?	10µM*
CCCCCCCCCCCCC/C=C/[C@@H](O)C(CO)NC(C)=O (some centres not stated)	-2%	1%	-13%
C#CCn1c(=NC(=O)c2ccc(S(=O)(=O)N3CCc4ccccc4C3)cc2)sc2cc(S(N)(=O)=O)ccc21	3%	10µM*	11µM*
CC(=O)N1/C(=C/c2ccc(N(C)C)cc2)C(=O)c2ccccc21	-17%	?	?
O=C(Nc1ccccc1C(=O)O)c1cc(S(=O)(=O)NCc2ccccc2)ccc1Cl	nt	1%	13%
COc1cccc(CNC(=S)NC2CC2)c1	0%	-29%	10µM*
Cc1ccc(-c2ccc(/C=N\NC(=O)c3cc4c(ccc5ccccc54)o3)o2)cc1[N+](=O)[O-]	-5%	-16%	-19%
Oc1ccc(/C=C/c2ccc3cccc(O)c3n2)cc1Br	nt	18µM*	3.2µM*
CC(=O)Nc1ccc(N(C(=O)c2ccco2)C(C(=O)NC2CCCC2)c2ccc(N(C)C)cc2)cc1 (configuration not stated)	nt	-1%	10µM*
COc1cccc(-c2oc3ccccc3c(=O)c2O)c1	-5%	7.9µM*	6.3µM*
COc1ccc(-c2nc3cnc(Nc4cccc(OC)c4)nc3n(C[C@H]3CCCO3)c2=O)cc1	nt	-8%	-5%
